Several values for one entry are separate records, joined by “and”; a condition that tells them apart may be missing. Equal entries are not always repeated. Activity calls are given as the source filed them. How the source made its calls: active means hit-call score of the fitted dose curve at least 0.9, where 1 is the maximum; inactive means score below 0.9.
What follows are compounds tested on Interleukin-8 (IL8), CXCL8 (gene 3576) (assay: BSK_KF3CT_IL8: BioMAP Diversity Plus: KF3CT Assay for Interleukin-8 (IL8) Biomarker Activity (AID 2284254)). Settings: primary human keratinocytes with fibroblasts.
Procedure: BSK_KF3CT is a cell-based, multiplexed-readout assay that uses keratinocytes and foreskin fibroblasts, a human skin primary cell co-culture, with measurements taken at 24 hours after chemical dosing in a 96-well plate.BSK_KF3CT_IL8 is an assay component measured in the BSK_KF3CT assay. It measures IL-8 antibody related to regulation of gene expression using ELISA technology.Data from the assay component BSK_KF3CT_IL8 was analyzed at the endpoint, BSK_KF3CT_IL8, in the positive analysis fitting direction relative to DMSO as the negative control and baseline of activity. Using a type of binding reporter, gain or loss-of-signal activity can be used to understand protein changes. To generalize the intended target to other relatable targets, this assay endpoint is annotated to the 'cytokine' intended target family, where the subfamily is 'interleukins'.
The levels of cell surface (or secreted, indicated by the prefix "s") biomarker endpoints were measured by ELISA. Overt cytotoxicity to cells in confluent adherent cultures (all systems other than the BT system) was assessed by measuring total protein levels using sulforhodamine B (SRB) staining in parallel cultures at the time of biomarker measurements, indicated as SRB endpoints. For proliferation assays for adherent cell types, individual cell types are cultured at sub-confluence and relative cell numbers quantified by SRB staining at time points optimized for each system (48 h: 3C and CASM3C systems; 72 h: BT and HDF3CGF systems; 96 h: SAg system). SRB was performed by staining cells with 0.1% SRB after fixation with 10% TCA and reading wells at 560 nm.Viability and proliferation of PBMC (T cells) was quantified by Alamar Blue reduction for the SAg and BT systems. For PBMC viability (referred to as PBMC Cytotoxicity within the assay endpoint names), cells were plated (75,000/well in a 96-well plate) and then chemical samples added for 1 h before addition of activators, SEB and TSST-1 (20 ng/mL final concentration each). Cells were incubated for 90 h. Then, Alamar Blue (20 uL/well) (Invitrogen, Cat DAL1100) was added for 6 h, and the plates were read with a fluorescence microplate reader at 546/580 nm (excitation/emission). For PBMC proliferation, cells were plated and activated as above but incubated for only 16 h prior to addition of Alamar Blue. Plates were read after 6 h.

Row | SMILES | outcome | AC50
1 | CCC[Si](OC(C)=O)(OC(C)=O)OC(C)=O | inactive | 
2 | CC[N+](CC)(CC(=O)Nc1c(C)cccc1C)Cc1ccccc1 (tested in a mixture with another compound) | inactive | 
3 | CN(C)Cc1cc(C(C)(C)C)c(O)c(C(C)(C)C)c1 | inactive | 
4 | Cc1c(C(N)=O)cc([N+](=O)[O-])cc1[N+](=O)[O-] | inactive | 
5 | CC(C)C1OCCN1CCOC(=O)NCCCCCCNC(=O)OCCN1CCOC1C(C)C (configuration not stated) | inactive | 
6 | C1CN(CCOCCN2CCOCC2)CCO1 | inactive | 
7 | COc1cc(CNC(=O)CCCC/C=C/C(C)C)ccc1O | inactive | 
8 | CCCCC(CC)COC(=O)C=Cc1ccc(OC)cc1 (configuration not stated) | inactive | 
9 | OC(C(F)(F)F)(C(F)(F)F)C(O)(C(F)(F)F)C(F)(F)F | inactive | 
10 | O=[N+]([O-])c1cc(S(=O)(=O)Nc2ccccc2)ccc1Nc1ccccc1 |  | 15.3 µM (active) and 10.8 µM (active)
11 | COc1ccc(C(=O)c2ccccc2O)c(O)c1 | inactive | 
12 | COc1ccccc1Oc1c(NS(=O)(=O)c2ccc(C(C)(C)C)cc2)nc(-c2ncccn2)nc1OCCO | inactive | 

— PubChem BioAssay (EPA / NIEHS)
